In PubChem BioAssay AID2130 (The Scripps Research Institute Molecular Screening Center, 2009):
About 1,700 (0.53%) of roughly 320,000 compounds were called active.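 How the source made its calls: active means inhibition above the campaign mean of all compounds plus 3 SD (cut at about 26% in these data); inactive means the rest.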 Shown is part of a subset that was picked to be rich in actives.

target: Protein phosphatase methylesterase 1 (Homo sapiens) (UniProt Q9Y570); assay: human PME-1 methylesterase blockers – biochemical, fluorescence polarization, FP-Rh probe, HTS, primary screen (AID 2130); details: recombinant PME-1, FP-Rh probe fluorescence polarization; at 5.9 µM; stronger effect = higher value;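 further: competitive labeling of PME-1 active site by serine hydrolase directed probe; 0% = PME-1 with DMSO and 100% = wells lacking PME-1 enzyme; inhibitors block probe labeling so polarization falls and inhibition rises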
Sequence (Q9Y570 whole entry, looked up): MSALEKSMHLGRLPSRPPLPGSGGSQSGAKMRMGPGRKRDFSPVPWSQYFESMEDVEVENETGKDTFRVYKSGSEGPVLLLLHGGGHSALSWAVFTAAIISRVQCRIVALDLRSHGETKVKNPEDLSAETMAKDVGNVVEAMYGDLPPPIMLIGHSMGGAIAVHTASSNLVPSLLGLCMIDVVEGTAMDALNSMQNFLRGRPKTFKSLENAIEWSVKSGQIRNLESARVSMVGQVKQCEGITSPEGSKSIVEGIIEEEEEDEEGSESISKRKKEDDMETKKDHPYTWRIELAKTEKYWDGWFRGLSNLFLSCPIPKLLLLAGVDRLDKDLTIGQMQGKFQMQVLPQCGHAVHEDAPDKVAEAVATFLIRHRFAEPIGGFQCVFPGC

inhibition, active:
O=C(Nc1ccc(OC(F)(F)F)cc1)c1ccc2c(c1)no[n+]2[O-] 32%
COc1ccc(C2Nc3ccccc3C(=O)N2c2ccc(F)cc2)cc1Cn1nnc2ccccc21 (stereo unspecified) 30.4%
Cc1ccc(-c2csc(-c3c[nH]c4ccccc34)n2)cc1 27.5%
Cc1nc2ccccc2nc1N/N=C/c1ccc(O)cc1O 36.9%
CCc1ccc2nc3sc(C(=O)Nc4nnc(CC)s4)c(N)c3cc2c1 65.8%
COCCOC(=O)c1sc(=S)n(CCOC)c1N 35%
Oc1ccc(N=Cc2c(O)ccc3ccccc23)cc1 52.4%
COc1ccc(CCNC(=O)/C(C#N)=C2\N=C(NC(=O)c3cccs3)c3ccccc32)cc1 28.2%
CCc1cccc(CC)c1NC(=O)COc1ccccc1C(=O)c1cc(C#N)c(=O)n(C2CCCCC2)c1 26.5%
COc1ccc(NC(C(=O)Nc2cccc(C(C)=O)c2)c2ccccc2)cc1 (stereo unspecified) 34.5%
COc1ccccc1-c1sc2ccccc2c1-c1ccc(C(C)=O)cc1 33.6%
Cc1ccc(NS(=O)(=O)c2ccc(N/N=C/c3ccccc3OCC(=O)O)c([N+](=O)[O-])c2)c(C)c1 78.2%
COc1ccc(NS(=O)(=O)c2cc(NC(=O)CC(=O)c3ccc([N+](=O)[O-])cc3)ccc2C)cc1 27%

inhibition, inactive:
O=C(Oc1cccc(N2C(=O)C3C4c5ccccc5C(c5ccccc54)C3C2=O)c1)c1ccco1 (stereo unspecified) 2.64%
COC(=O)c1sc(=S)n(-c2ccc(Cl)cc2)c1C -0.65%
COc1cccc(NC(=O)NCCN2CCCCC2)c1 0.47%
COc1ccccc1C(=O)NC(CCSC)C(=O)NNC(=O)c1ccccc1C (stereo unspecified) -6.59%
CSc1nc2nc(-c3cccc(C(F)(F)F)c3)ccn2n1 -7.13%
Cc1cccc(N2CCN(Cc3nc(C4CC4)no3)CC2)n1 0.08%
CCOC(=O)c1nc(Nc2ccc(C(=O)OC)cc2)c2ccccc2n1 -3.8%
O=C(N/N=C/c1cccnc1)c1cc2ccccc2cc1O 12.5%
O=C(CCc1nnc2ccc(NCCCN3CCCC3=O)nn12)NCc1ccccc1Cl -0.36%
CC1CCC(NC(=O)CN(C)S(=O)(=O)c2ccc3c(c2)c(=O)n(C)c(=O)n3C)CC1 (stereo unspecified) 0.21%
CS(=O)(=O)N(CC(=O)Nc1ccc(F)cc1F)c1cccc([N+](=O)[O-])c1 -2.56%
CN=C1C=C/C(=N/N=c2\ccn(O)cc2C)C=C1C -11%
COc1cc(/C=N/NC(=O)c2ccc(N3CCCC3=O)cc2)ccc1O 5.91%
CC(=O)N/C(=C/c1ccc(Cl)cc1)C(=O)NCCc1c[nH]c2ccccc12 1.47%
CCOC(=O)C1(Cc2ccccc2C(F)(F)F)CCN(C(=O)c2cc(C)n(C)n2)CC1 -3.56%
CCC(C)(C)N=C(NC#N)Nc1cccnc1 -2.16%
CN(C)C(=O)c1ccc2c(c1)C1C3CCC(C3)C1C(c1ccccc1)N2 (stereo unspecified) 8.08%
Cc1cc(NC(=O)COc2ccccc2C#N)no1 -1.79%
CCCN(C(=O)CSc1nnnn1C)c1c(N)n(Cc2ccccc2)c(=O)[nH]c1=O 0.95%
COc1cccc(N2C(=O)CC(N3CCc4ccccc4C3)C2=O)c1 (stereo unspecified) 1.67%
Cc1cc(C)cc(NC(=S)NCc2ccc(F)cc2)c1 7.45%
CCCCC(=O)Nc1nc(C)c(-c2csc(Nc3ccc(Cl)cc3)n2)s1 16.9%
CCc1ccc(NC(=O)CN2C(=O)COc3ccc(S(=O)(=O)N4CCCC4)cc32)cc1 -0.43%
Cn1nccc1NC(=O)Nc1ccc(OC(F)(F)F)cc1 8.73%
CCN=C1S/C(=C\c2cc(Br)ccc2OCC(=O)OCC)C(=O)N1CC 3.9%
O=c1c2sccc2nc(SCc2cc(=O)n3ccccc3n2)n1-c1ccc(Br)cc1 6.68%
CC(C)(C)C(=O)N(Cc1ccccc1)c1ccccn1 -3.74%
O=C(CCn1nnc2ccccc21)OCC(=O)c1ccc([N+](=O)[O-])cc1 -1.86%
COCCNC(=O)c1ccccc1NS(=O)(=O)c1ccc(C)c([N+](=O)[O-])c1 -1.62%
CCOC(=O)Cc1c(C)nc2c(C#N)c(C)nn2c1C -0.83%
CC(C)(C)OC(=O)NNc1c2ccccc2nc2ccccc12 17.6%
CCOc1ccc(-c2cn(S(=O)(=O)c3cccc4nsnc34)nc2N)cc1 2.2%
CCCCN1C(N)=NC[C@@H]1CC1CCCCC1 -2.94%
CC(C)c1c(C(=O)N/N=C/c2ccccc2C(=O)O)nnn1-c1nonc1N 3.05%
Cc1csc2nc(COC(=O)c3cccc(N(C)C)c3)cc(=O)n12 3.78%
COc1cccc(C2Nc3cccc4cccc(c34)N2)c1 14.7%
Cc1occc1C(=O)NC1CCCN(Cc2ccc(CC(C)C)cc2)C1 (stereo unspecified) 5.69%
COc1ccc(CN(C(=O)CSc2nnc(-c3ccc(OC)c(OC)c3)o2)c2ccc(F)cc2)cc1 -0.21%
O=C(NCCS(=O)(=O)N1CCN(c2ccccc2F)CC1)c1ccc(Br)o1 3.82%
COc1ccc(CC(=O)NC2CCSc3ccccc32)cc1OC (stereo unspecified) 8.44%
CCC(C(=O)NC1CCCC1)N(C(=O)Cn1nnc(-c2ccc(C)o2)n1)c1ccc(OC)c(OC)c1 (stereo unspecified) 2.08%
Cc1cc(C)c(C2C3=C(Nc4c2c(C)nn4-c2ccccn2)c2ccccc2C3=O)c(C)c1 (stereo unspecified) -4.18%
O=C(CNCc1cccs1)Nc1cc(S(=O)(=O)N2CCCC2)ccc1Cl 22%
CCOC(=O)c1c(N)sc(C(C)=O)c1C 3.77%
CCc1nnc(NC(=O)c2cccc(S(=O)(=O)N(C)c3ccc(OC)cc3)c2)s1 -0.95%
CCc1ccc(C(=O)CSc2nnc(C)c(=O)[nH]2)cc1 -6.05%
CCOC(=O)c1c(C)[nH]c(C2=NNC(=NC(C)COC)SC2)c1C (stereo unspecified) -7.22%
O=C(NCc1cccs1)C1CCN(S(=O)(=O)c2ccc3c(c2)OCCO3)CC1 10.8%
O=c1c2ccccc2nc(N/N=C/c2ccccc2)n1O -3.42%
O=c1[nH]cnc(O)c1C(c1ccc(F)cc1)c1c(O)nc[nH]c1=O -2.73%
N#CCCN(C(=O)COC(=O)C1CCN(c2ccc(C(F)(F)F)cn2)CC1)c1ccc(F)cc1 1.79%
O=C(CCC1CCCN(Cc2ccc(O)c(Cl)c2)C1)NCc1ccccc1F (stereo unspecified) -1.64%
CCc1nnc(NC(=O)c2sc3nc(C)cc(COC)c3c2N)s1 -5.69%
CCCOc1ccc(CN(CCO)CCO)cc1C(=O)OC 1.19%
Cc1ccccc1CC1(CO)CCCN(Cc2ccc3c(c2)OCCO3)C1 (stereo unspecified) 3.22%
COc1ccc(NC(=O)CCNC(=O)Cn2cnc3sc4c(c3c2=O)CCCC4)cc1OC -4.87%
O=C(C(=O)N1CCc2ccccc2C1)c1c[nH]c2ccccc12 -0.44%
CC1C(c2ccccc2)=[N+]([O-])C2(CCCC2)N1O (stereo unspecified) -10.2%
Cc1cccc(COc2ccccc2/C=N/Nc2ccc([N+](=O)[O-])cc2)c1 11.9%
COc1ccc(F)cc1C(=O)COC(=O)c1n[nH]c(=O)c2ccccc12 2.97%
O=C(O)c1ccccc1N=N/C(=N/Nc1cc(S(=O)(=O)O)ccc1O)c1ccccc1 13.7%
N=c1n(CCc2ccccc2)c2ccccc2n1Cc1ccccc1F -11%
COC(=O)COc1ccc2c(c1C)O/C(=C\c1ccco1)C2=O -9.46%
CCC(=O)c1ccc(OCC(=O)Nc2ccc3nc(C)sc3c2)cc1 -15.4%
COc1ccc(CNC(=O)COc2ccccc2C(=O)c2cnn(-c3ccccc3)c2)cc1OC -5.4%
CONC(=O)c1cc(OCC(F)(F)F)ccc1OCC(F)(F)F -6.8%
Cc1ccc(N(Cc2ccc(C(=O)Nc3ccccc3C(=O)NCc3ccco3)cc2)S(C)(=O)=O)cc1C -28.2%
CCCCCCC(=O)Nc1nc(C)c(-c2csc(Nc3cccc(OC)c3)n2)s1 16.8%
CC1CCC(CN2CCN=C2N(C)C)CC1 (stereo unspecified) 0.76%
O=S1(=O)CCOC[C@H](CC2CCCCC2)N1Cc1ccc(F)cc1 1.92%
CSCCC(NS(=O)(=O)/C=C/c1ccccc1)C(=O)N1CCC(C)CC1 (stereo unspecified) 6.82%
Cc1cccc(N(Cc2ccccc2)C(=O)c2cc(S(=O)(=O)N3CCOCC3)ccc2F)c1 8.02%
CCOC(=O)N1CCN(C(=O)COCc2cc(-c3ccc4c(c3)OCO4)on2)CC1 -4.28%
O=C(NCCc1ccccn1)c1nc(Cn2cc([N+](=O)[O-])cn2)no1 -4.02%
CCOc1cc(/C=N/NC(=O)c2cc(-c3ccccc3)nc3ccccc23)ccc1O -7.58%
COC(=O)CSc1nc2c(c(C3CC=CCC3)c1C#N)CCC2 (stereo unspecified) -1.86%
COC(=O)COc1cccc2c(=O)n(CC(=O)NCc3ccccc3)ccc12 -7.45%
O=S(=O)(c1cnccc1N1CCN(/N=C/c2ccc(Br)cc2)CC1)N1CCCCC1 1.2%
